Reference: PubChem BioAssay (NCATS)
Records with an inconclusive call do not appear. Activity calls are given as the source filed them. The call rests on the fitted dose curve; in most records, active means well fitted inhibition curve with a large enough effect; inconclusive means small, poorly fitted or top-dose-only effect; inactive means flat fitted curve, though single readings scatter.

Key:
CRL-7250 = normal cell line; experiment: Cytotoxic Profiling of Annotated Libraries Using Quantitative High-Throughput Screening (AID 1296008); conditions: Five cell lines viability, CellTiter-Glo ATP luminescence, 48-72 h; max response: active compounds read low; further: potency means the concentration at half of the fitted maximal effect; on max response: on the % scale 0 is the no-effect control and ±100 the full control effect
Summary of the method: (§1)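 Cells exposed to compounds for 48 or 72 hr at 37 degrees Celsius. Viability read as ATP-coupled luminescence with CellTiter-Glo after 10 min at room temperature.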

HEK293 = experiment: as above; conditions: Five cell lines viability, CellTiter-Glo ATP luminescence, 48-72 h; max response: active compounds read low
Summary of the method: as §1

HaCat [1] = experiment: as above; conditions: Five cell lines viability, CellTiter-Glo ATP luminescence, 48-72 h; max response: active compounds read low
Summary of the method: as §1

KB-3-1 = experiment: as above; conditions: Five cell lines viability, CellTiter-Glo ATP luminescence, 48-72 h; max response: active compounds read low
Summary of the method: as §1

NIH3T3 = experiment: as above; conditions: Five cell lines viability, CellTiter-Glo ATP luminescence, 48-72 h; max response: active compounds read low
Summary of the method: as §1

HACAT [2] = experiment: qHTS assay to identify novel small-molecules to repurpose for Merkel cell carcinoma treatment (AID 1296009); conditions: MCC and control cell lines, CellTiter-Glo viability, 72 h; at 44.8 µM (top of the series) unless noted
Summary of the method: (§2)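 Cells were incubated with compound for 72 hr at 37 degree celsius before CellTiter-Glo addition. Luminescence was normalized with no-cell wells as full cytotoxicity and DMSO as baseline.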

HEK293T = experiment: as above; conditions: MCC and control cell lines, CellTiter-Glo viability, 72 h; at 44.8 µM (top of the series) unless noted
Summary of the method: as §2

TAB113 = experiment: qHTS profiling for inhibitors of Plasmodium falciparum proliferation (AID 504749); further: potency means the concentration at half of the fitted maximal effect; conditions: P. falciparum in erythrocytes, SYBR Green DNA, 72 h; series mostly up to 28.7 µM
Summary of the method: (§3)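 Readout was DNA-dye fluorescence from lysed cultures, ex 485/em 535 nm. Parasitized red cells had grown 72 h with compound; data scaled between 0.29 uM artemisinin and DMSO wells and corrected using vehicle-only plates.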

TAB165 = experiment: as above; conditions: P. falciparum in erythrocytes, SYBR Green DNA, 72 h; series mostly up to 28.7 µM
Summary of the method: as §3

W2 = experiment: as above; conditions: P. falciparum in erythrocytes, SYBR Green DNA, 72 h; series mostly up to 28.7 µM
Summary of the method: as §3
Further: nearly all actives have a fitted effect of over 60% in size.

C[C@H]1O[C@@H](O[C@H]2CC[C@@]3(C)[C@H](CC[C@@H]4[C@@H]3C[C@@H](O)[C@]3(C)[C@@H](C5=CC(=O)OC5)CC[C@]43O)C2)C[C@H](O)[C@@H]1O[C@H]1C[C@H](O)[C@H](O[C@H]2C[C@H](O)[C@H](O[C@@H]3O[C@H](CO)[C@@H](O)[C@H](O)[C@H]3O)[C@@H](C)O2)[C@@H](C)O1
active: Potency (CRL-7250) 211 nM | Potency (HEK293) 188 nM | Potency (HaCat [1]) 596 nM | Potency (KB-3-1) 259 nM

COC(=O)C(c1ccccc1Cl)N1CCc2sccc2C1 (configuration not stated)
inactive: max response (CRL-7250) -10.1% | max response (HEK293) 4.89% | max response (HaCat [1]) 4.22% | max response (KB-3-1) -8.1% | max response (NIH3T3) -4.69%

C=C1c2cccc(O)c2C(O)=C2C(=O)[C@]3(O)C(O)=C(C(N)=O)C(=O)[C@@H](N(C)C)[C@@H]3[C@@H](O)[C@H]12
inactive: outcome (CRL-7250) | max response (HEK293) -1.35% | max response (HaCat [1]) -8.16% | max response (KB-3-1) -4.44% | outcome (NIH3T3)

C=C[C@H]1CN2CC[C@H]1C[C@@H]2[C@@H](O)c1ccnc2ccc(OC)cc12
inactive: max response (CRL-7250) -2.42% | max response (HEK293) -4.02% | max response (HaCat [1]) -4.58% | max response (KB-3-1) -6.93% | max response (NIH3T3) 1.59%

CN(C)CCOC(=O)C(c1ccccc1)C1(O)CCCC1 (configuration not stated)
inactive: max response (CRL-7250) -17.7% | outcome (HEK293) | outcome (HaCat [1]) | max response (KB-3-1) -12% | max response (NIH3T3) -1.59% | outcome (HACAT [2]) | outcome (HEK293T)

CC(C(=O)O)c1cccc(Oc2ccccc2)c1 (configuration not stated)
inactive: max response (CRL-7250) -6.67% | max response (HEK293) -4.21% | max response (HaCat [1]) -15.2% | max response (KB-3-1) -5.06% | max response (NIH3T3) -0.596%

O=C1C(=O)c2ccccc2C(O)=C1C1CCC(c2ccc(Cl)cc2)CC1 (configuration not stated)
inactive: max response (CRL-7250) 1.68% | max response (HEK293) 0.597% | max response (HaCat [1]) -2.46% | max response (KB-3-1) -5.6% | max response (NIH3T3) 2.17%
active: Potency (TAB113) 2 nM | Potency (TAB165) 10 nM

O=[N+]([O-])c1ccc(/C=N\O)o1
inactive: max response (CRL-7250) -1.03% | max response (HEK293) -8.88% | max response (HaCat [1]) 1.07% | max response (KB-3-1) -13.1% | max response (NIH3T3) -18.1%

Cc1ccc(-c2ncc(Cl)cc2-c2ccc(S(C)(=O)=O)cc2)cn1
inactive: max response (CRL-7250) -1.19% | max response (HEK293) 4.1% | max response (HaCat [1]) -27.8% | max response (KB-3-1) -5.38% | max response (NIH3T3) -3.08%

C/C=C/c1ccc(O)c(OC)c1
inactive: Potency (TAB113) | Potency (TAB165) | Potency (W2) | max response (CRL-7250) -0.654% | max response (HEK293) -2.94% | outcome (HaCat [1]) | max response (KB-3-1) -3.67% | max response (NIH3T3) -0.28% | outcome (HACAT [2])

CC(=C(CCOC(=O)C(C)C)SSC(CCOC(=O)C(C)C)=C(C)N(C=O)Cc1cnc(C)nc1N)N(C=O)Cc1cnc(C)nc1N
inactive: max response (CRL-7250) 0.406% | max response (HEK293) -4.89% | outcome (HaCat [1]) | max response (KB-3-1) 1.98% | outcome (NIH3T3) | outcome (HACAT [2])

CC[C@]12CCCN3CCc4c(n(c5ccccc45)C(=O)C1)[C@@H]32
inactive: max response (CRL-7250) 2.69% | max response (HaCat [1]) -22.7%
active: Potency (HEK293) 7500 nM

NS(=O)(=O)c1cc2c(cc1Cl)NC(CC1CCCC1)NS2(=O)=O (configuration not stated)
inactive: max response (CRL-7250) -2.46% | max response (HEK293) -7.58% | max response (HaCat [1]) -5.14% | max response (KB-3-1) 7.67% | max response (NIH3T3) 2.98%

CN(C)C(=O)Nc1ccc(Cl)c(Cl)c1
inactive: Potency (TAB113) | Potency (TAB165) | max response (CRL-7250) 2.46% | max response (HEK293) 3.61% | max response (HaCat [1]) -27.1% | max response (KB-3-1) -25.2% | max response (NIH3T3) -5.25%

CC(CNC1CCCCC1)OC(=O)c1ccccc1 (configuration not stated)
inactive: max response (CRL-7250) -16.2% | max response (HEK293) -47.9% | max response (HaCat [1]) -18.5% | max response (KB-3-1) 3.78% | max response (NIH3T3) 0.669%

CCc1oc2ccccc2c1C(=O)c1cc(Br)c(O)c(Br)c1
inactive: Potency (TAB113) | Potency (TAB165) | Potency (W2) | max response (CRL-7250) 0.197% | max response (HEK293) -23.3% | outcome (HaCat [1]) | max response (KB-3-1) -3.26% | max response (NIH3T3) -25.3% | outcome (HACAT [2])

Cc1cc(NS(=O)(=O)c2ccc(N)cc2)nc(C)n1
inactive: Potency (TAB113) | Potency (TAB165) | Potency (W2) | max response (CRL-7250) -3.14% | max response (HEK293) -0.689% | outcome (HaCat [1]) | max response (KB-3-1) 15.3% | max response (NIH3T3) 4.17% | outcome (HACAT [2])

CCN(CC)CCOc1ccccc1C(=O)CCc1ccccc1
inactive: Potency (TAB113) | max response (CRL-7250) -0.916% | outcome (HaCat [1]) | max response (KB-3-1) -2.43% | max response (NIH3T3) -3.4% | outcome (HACAT [2])
active: Potency (W2) 2130 nM | Potency (HEK293) 11900 nM

COc1cc(N)c(Cl)cc1C(=O)NC1CCN(Cc2ccccc2)CC1
inactive: Potency (TAB113) | outcome (CRL-7250) | max response (HEK293) -8.36% | max response (HaCat [1]) 1.83% | max response (KB-3-1) 3.83% | max response (NIH3T3) -4.33%

CC(=O)Nc1ccc(S(=O)(=O)Nc2ccc([N+](=O)[O-])cc2)cc1
inactive: Potency (TAB113) | Potency (TAB165) | Potency (W2) | max response (CRL-7250) -4.42% | max response (HEK293) -4.06% | outcome (HaCat [1]) | max response (KB-3-1) 15% | max response (NIH3T3) 3.15% | outcome (HACAT [2])

CCCCN=C(N)N=C(N)N
inactive: Potency (TAB113) | Potency (TAB165) | Potency (W2) | max response (CRL-7250) 1.78% | outcome (HEK293) | max response (HaCat [1]) 2.62% | max response (KB-3-1) 1.99% | max response (NIH3T3) -1.41% | outcome (HEK293T)

Cc1c[nH]c2ccccc12
inactive: Potency (TAB113) | Potency (TAB165) | Potency (W2) | outcome (CRL-7250) | max response (HEK293) 2.22% | outcome (HaCat [1]) | max response (KB-3-1) 8.35% | outcome (NIH3T3) | outcome (HACAT [2])
